{"source": "the supplement of paper PMC13380429"}
{"system": "Vero E6 infected with SARS-CoV-2", "assay": "inhibition of SARS-CoV-2 cytopathic effect; higher = more antiviral protection, active = above 15", "conditions": "100 nM; 48 h"}
{"compound": "CNC[C@H](O)c1ccc(O)c(O)c1", "note": "[epinephrine]", "inhibition of SARS-CoV-2 cytopathic effect": "-1.01% (inactive)"}
{"compound": "Oc1ccc2ccccc2c1", "note": "[beta-naphthol]", "inhibition of SARS-CoV-2 cytopathic effect": "2.24% (inactive)"}
{"compound": "O=C(O)C1=C(CSc2nnnn2CS(=O)(=O)O)CS[C@@H]2[C@H](NC(=O)[C@H](O)c3ccccc3)C(=O)N12", "note": "[Cefonicid (sodium)]", "inhibition of SARS-CoV-2 cytopathic effect": "0.45% (inactive)"}
{"compound": "CC(C)NC(=N)NC(=N)Nc1ccc(Cl)cc1", "note": "[proguanil]", "inhibition of SARS-CoV-2 cytopathic effect": "-0.95% (inactive)"}
{"compound": "CCCCC(=O)O[C@H]1CC[C@H]2[C@@H]3CCc4cc(O)ccc4[C@H]3CC[C@]12C", "inhibition of SARS-CoV-2 cytopathic effect": "-1.48% (inactive)"}
{"compound": "CC(CN(C)C)C(C)(O)Cc1ccc(Cl)cc1", "note": "(configuration not stated) [clobutinol]", "inhibition of SARS-CoV-2 cytopathic effect": "1.61% (inactive)"}
{"compound": "Cn1cc(C(=O)OCC2CCN(CCNS(C)(=O)=O)CC2)c2ccccc21", "inhibition of SARS-CoV-2 cytopathic effect": "5.3% (inactive)"}
